# Measurements published in the supplement of paper PMC10849652.
# The full data set covers some 7,900 targets. This sample favours those with a hit. About 0.6% of all pairs of compound and target were hits. Unmarked numbers belong to inactive results.
# Tests used:
# Test in all cases: log2 fold change, soluble protein after heating vs DMSO (PISA); higher = thermal stabilisation; K562 cells, 10 uM, 30 min; active = over 0.2 and 3.5 SD of the protein, either way, in both replicates (recomputed)
# [1] = compound: NC(=O)Nc1cc(-c2cccc(F)c2)sc1C(=O)N[C@H]1CCCNC1
# Summary of the method: (§1)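 K562 cells at 2×10^6 cells/mL were given 10 μM compound for 30 min. Aliquots then went through 3 min of heating across 48°C-58°C, were pooled, and were extracted in PBS with 0.5% NP-40 at 4°C, and the supernatant after 21,000xg for 90 min was quantified by TMTpro 16plex LC-MS/MS with channel sums equalised. Thermal stability relative to control samples, from duplicates, is given as log2 fold change.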
# [2] = compound: NC(=O)c1cnc(N[C@@H]2CCCC[C@@H]2N)nc1Nc1cccc(-n2nccn2)c1
# Summary of the method: as §1
# [3] = compound: NC1(c2ccc(-c3nc4ccn5c(=O)[nH]nc5c4cc3-c3ccccc3)cc2)CCC1
# Summary of the method: as §1
# [4] = compound: NCC(=O)Nc1ccc(-n2nc(C(F)(F)F)cc2-c2ccc3c(ccc4ccccc43)c2)cc1
# Summary of the method: as §1
# [5] = compound: Nc1ccccc1NC(=O)c1ccc(CNC(=O)OCc2cccnc2)cc1 [entinostat]
# Summary of the method: as §1
# [6] = compound: O=C(CCCCCCC(=O)Nc1ccccc1)NO [vorinostat]
# Summary of the method: as §1
# [7] = compound: O=C(CCCCCCNC(=O)c1cnc(N(c2ccccc2)c2ccccc2Cl)nc1)NO [citarinostat]
# Summary of the method: as §1
# [8] = compound: O=C(O)c1ccc2c(c1)nc(Nc1cccc(Cl)c1)c1ccncc12 [silmitasertib]
# Summary of the method: as §1
# [9] = compound: O=C1NC(=O)C(c2cnc3ccccn23)=C1c1cn2c3c(cc(F)cc13)CN(C(=O)N1CCCCC1)CC2
# Summary of the method: as §1
# [10] = compound: c1cc(OCCN2CCCCC2)cc(-c2n[nH]c3ccc(-c4nnc[nH]4)cc23)c1
# Summary of the method: as §1
# [11] = compound: c1cn2cc(-c3ccc4cn[nH]c4c3)nc(Nc3ccc(N4CCOCC4)cc3)c2n1 [entospletinib]
# Summary of the method: as §1
# Chain of UniProt Q15648 (Q15648 whole entry, looked up): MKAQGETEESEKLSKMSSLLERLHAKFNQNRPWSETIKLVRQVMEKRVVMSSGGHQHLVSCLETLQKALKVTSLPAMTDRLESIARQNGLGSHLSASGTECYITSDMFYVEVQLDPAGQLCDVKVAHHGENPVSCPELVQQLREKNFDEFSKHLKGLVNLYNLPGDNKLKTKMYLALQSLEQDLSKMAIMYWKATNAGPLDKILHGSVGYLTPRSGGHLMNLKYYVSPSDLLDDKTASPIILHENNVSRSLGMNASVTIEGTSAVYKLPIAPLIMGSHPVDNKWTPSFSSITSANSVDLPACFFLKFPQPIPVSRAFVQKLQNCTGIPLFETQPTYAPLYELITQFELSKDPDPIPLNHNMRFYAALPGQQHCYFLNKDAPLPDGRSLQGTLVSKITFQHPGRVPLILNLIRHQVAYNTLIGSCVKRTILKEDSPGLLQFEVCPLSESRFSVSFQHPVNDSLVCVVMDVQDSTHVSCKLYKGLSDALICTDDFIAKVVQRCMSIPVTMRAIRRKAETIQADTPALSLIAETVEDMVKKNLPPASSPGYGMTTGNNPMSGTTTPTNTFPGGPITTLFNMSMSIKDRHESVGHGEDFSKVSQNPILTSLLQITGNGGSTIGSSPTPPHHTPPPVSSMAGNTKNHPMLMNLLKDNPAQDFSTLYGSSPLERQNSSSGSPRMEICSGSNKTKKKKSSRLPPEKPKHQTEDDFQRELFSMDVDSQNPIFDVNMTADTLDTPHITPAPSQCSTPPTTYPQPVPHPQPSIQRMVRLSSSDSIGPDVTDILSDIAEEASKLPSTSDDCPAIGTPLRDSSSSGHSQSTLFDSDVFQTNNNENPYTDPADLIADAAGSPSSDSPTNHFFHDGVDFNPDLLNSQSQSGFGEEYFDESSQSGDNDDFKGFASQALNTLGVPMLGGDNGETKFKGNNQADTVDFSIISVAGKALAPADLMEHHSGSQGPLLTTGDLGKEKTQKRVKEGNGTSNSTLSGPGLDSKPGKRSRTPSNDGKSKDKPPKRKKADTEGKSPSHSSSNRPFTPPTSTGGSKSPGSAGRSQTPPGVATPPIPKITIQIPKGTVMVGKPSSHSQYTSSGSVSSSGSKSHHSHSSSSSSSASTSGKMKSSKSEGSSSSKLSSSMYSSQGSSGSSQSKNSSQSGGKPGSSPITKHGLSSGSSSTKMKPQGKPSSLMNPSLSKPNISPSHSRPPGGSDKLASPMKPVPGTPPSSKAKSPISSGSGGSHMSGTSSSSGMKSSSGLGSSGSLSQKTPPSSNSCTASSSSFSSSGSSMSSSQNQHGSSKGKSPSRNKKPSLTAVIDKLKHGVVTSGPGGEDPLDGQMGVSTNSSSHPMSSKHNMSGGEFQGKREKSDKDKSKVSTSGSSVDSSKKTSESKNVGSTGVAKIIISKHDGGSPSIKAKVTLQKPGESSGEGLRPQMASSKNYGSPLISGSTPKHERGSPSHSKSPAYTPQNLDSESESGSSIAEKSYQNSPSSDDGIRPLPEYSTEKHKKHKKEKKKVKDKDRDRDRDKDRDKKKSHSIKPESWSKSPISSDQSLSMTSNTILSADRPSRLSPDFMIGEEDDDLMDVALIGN
# Chain of UniProt Q9H6V9 (Q9H6V9 whole entry, looked up): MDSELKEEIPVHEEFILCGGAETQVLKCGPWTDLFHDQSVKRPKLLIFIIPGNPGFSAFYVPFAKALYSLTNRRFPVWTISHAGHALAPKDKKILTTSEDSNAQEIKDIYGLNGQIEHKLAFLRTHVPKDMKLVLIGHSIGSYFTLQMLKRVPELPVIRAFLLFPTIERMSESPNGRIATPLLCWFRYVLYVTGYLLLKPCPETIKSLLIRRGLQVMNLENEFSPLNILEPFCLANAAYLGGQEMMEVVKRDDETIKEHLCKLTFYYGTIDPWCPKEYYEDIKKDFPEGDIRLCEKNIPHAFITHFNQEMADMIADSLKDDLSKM
# Chain of UniProt Q9UGP4 (Q9UGP4 whole entry, looked up): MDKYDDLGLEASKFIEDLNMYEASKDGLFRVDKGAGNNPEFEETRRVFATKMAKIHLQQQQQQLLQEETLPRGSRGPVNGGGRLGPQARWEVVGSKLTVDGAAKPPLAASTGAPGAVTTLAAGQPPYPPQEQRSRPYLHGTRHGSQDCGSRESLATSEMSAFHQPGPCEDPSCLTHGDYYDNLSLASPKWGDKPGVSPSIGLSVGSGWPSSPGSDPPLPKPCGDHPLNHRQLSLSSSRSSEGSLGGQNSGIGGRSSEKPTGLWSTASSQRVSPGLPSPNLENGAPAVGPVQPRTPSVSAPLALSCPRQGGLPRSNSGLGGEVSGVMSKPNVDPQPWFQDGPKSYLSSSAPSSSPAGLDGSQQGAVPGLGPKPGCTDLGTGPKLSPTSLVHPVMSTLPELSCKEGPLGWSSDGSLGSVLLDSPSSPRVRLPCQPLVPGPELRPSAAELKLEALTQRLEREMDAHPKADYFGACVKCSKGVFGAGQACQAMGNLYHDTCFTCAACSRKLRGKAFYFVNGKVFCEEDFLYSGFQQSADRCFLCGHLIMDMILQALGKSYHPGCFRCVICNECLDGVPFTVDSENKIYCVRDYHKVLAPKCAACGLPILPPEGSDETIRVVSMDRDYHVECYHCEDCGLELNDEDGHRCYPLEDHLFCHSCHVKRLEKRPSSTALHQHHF
# Chain of UniProt Q9C0E8 (Q9C0E8 whole entry, looked up): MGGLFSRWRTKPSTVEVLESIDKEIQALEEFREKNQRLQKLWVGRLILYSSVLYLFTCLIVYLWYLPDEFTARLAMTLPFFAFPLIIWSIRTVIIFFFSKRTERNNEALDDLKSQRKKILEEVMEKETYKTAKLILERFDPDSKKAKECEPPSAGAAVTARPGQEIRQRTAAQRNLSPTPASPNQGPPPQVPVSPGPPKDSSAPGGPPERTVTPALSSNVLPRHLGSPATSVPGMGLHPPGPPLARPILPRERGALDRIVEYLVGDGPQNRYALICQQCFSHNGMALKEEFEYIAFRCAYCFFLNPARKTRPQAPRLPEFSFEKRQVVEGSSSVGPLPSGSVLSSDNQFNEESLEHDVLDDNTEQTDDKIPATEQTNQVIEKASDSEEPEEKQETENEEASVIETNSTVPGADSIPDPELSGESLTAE
# Chain of UniProt Q9UHB6 (Q9UHB6 whole entry, looked up): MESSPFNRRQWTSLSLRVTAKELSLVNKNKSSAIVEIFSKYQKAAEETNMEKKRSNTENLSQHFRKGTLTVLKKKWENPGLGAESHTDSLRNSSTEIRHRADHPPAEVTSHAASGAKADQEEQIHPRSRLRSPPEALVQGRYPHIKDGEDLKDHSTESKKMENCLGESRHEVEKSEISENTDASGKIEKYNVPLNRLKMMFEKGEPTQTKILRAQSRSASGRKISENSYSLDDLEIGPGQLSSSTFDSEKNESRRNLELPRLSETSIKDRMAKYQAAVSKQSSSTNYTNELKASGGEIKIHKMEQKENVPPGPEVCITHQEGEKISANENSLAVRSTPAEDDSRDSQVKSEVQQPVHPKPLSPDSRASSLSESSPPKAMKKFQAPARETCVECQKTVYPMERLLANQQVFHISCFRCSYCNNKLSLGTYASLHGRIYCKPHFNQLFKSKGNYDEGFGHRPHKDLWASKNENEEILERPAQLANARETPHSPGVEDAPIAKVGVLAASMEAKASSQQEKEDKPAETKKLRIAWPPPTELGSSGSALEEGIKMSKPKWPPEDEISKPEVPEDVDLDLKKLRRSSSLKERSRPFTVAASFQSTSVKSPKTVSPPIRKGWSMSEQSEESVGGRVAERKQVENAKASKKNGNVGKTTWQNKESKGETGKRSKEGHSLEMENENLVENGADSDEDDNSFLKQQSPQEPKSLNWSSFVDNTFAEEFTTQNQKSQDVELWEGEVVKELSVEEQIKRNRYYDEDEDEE
# Chain of UniProt P48449 (P48449 whole entry, looked up): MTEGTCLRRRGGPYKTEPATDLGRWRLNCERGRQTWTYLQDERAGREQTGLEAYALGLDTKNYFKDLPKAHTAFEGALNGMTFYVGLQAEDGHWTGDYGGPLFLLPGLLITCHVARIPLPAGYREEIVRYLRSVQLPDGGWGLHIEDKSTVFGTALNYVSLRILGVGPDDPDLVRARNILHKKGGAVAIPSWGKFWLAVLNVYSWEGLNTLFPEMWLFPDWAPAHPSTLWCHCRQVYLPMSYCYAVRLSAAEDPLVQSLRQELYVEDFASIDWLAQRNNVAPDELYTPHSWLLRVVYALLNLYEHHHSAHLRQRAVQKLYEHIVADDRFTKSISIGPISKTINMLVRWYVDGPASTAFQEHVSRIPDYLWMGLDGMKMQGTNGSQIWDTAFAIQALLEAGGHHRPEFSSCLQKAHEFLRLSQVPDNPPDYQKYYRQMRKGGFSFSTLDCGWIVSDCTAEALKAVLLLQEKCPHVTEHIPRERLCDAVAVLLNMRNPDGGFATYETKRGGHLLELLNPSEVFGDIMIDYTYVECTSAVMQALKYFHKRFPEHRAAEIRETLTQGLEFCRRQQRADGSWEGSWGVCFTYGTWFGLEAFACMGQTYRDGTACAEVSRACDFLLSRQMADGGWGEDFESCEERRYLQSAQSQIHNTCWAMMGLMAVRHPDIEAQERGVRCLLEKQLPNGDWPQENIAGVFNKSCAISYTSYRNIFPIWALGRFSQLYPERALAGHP
Target,log2 fold change [1],log2 fold change [2],log2 fold change [3],log2 fold change [4],log2 fold change [5],log2 fold change [6],log2 fold change [7],log2 fold change [8],log2 fold change [9],log2 fold change [10],log2 fold change [11]
KLC2 (UniProt Q9H0B6),-0.149,-0.084,-0.134,-0.044,0.031,0.044,0.061,0.063,0.007,-0.082,0.011
MGST1 (UniProt P10620),-0.025,-0.024,-0.035,0.163,0.031,0.027,-0.065,0.036,-0.086,0.122,0.051
INPP1 (UniProt P49441),-0.11,-0.035,-0.108,-0.036,-0.089,-0.066,0.024,-0.042,0.023,-0.039,0.017
KDM1A isoform 2 (UniProt O60341),0.055,-0.038,-0.063,0.012,0.155,0.135,0.007,0,-0.063,-0.064,-0.066
KRAS isoform 2 (UniProt P01116),-0.07,0.039,0.091,0.061,-0.015,-0.032,-0.018,0.001,-0.019,-0.032,-0.053
ME2 (UniProt P23368),-0.015,-0.034,0.07,-0.033,-0.013,0.058,0.025,0.186,-0.017,-0.093,0.008
MED1 (UniProt Q15648),0.027,-0.064,0.002,-0.113,-0.018,0.05,-0.001,-0.002,0.063,-0.124,0.019
ILVBL (UniProt A1L0T0),-0.053,-0.036,-0.022,-0.007,-0.041,0.002,0.064,-0.008,-0.009,-0.064,-0.028
LAMP2 (UniProt P13473),-0.013,0.043,-0.122,0.055,-0.045,0.083,0.158,0.005,0.065,-0.11,0.023
MCL1 (UniProt Q07820),-0.074,-0.33,-0.093,-0.039,0.072,0.011,-0.079,0.034,-0.112,0.142,0.081
LNPK (UniProt Q9C0E8),0.011,0.01,0.009,0.014,-0.013,-0.006,0.002,0.072,-0.051,-0.006,0.01
KIF3B (UniProt O15066),-0.016,-0.029,-0.091,-0.128,-0.016,-0.179,0.053,-0.086,-0.112,0.215,0.23
MCUR1 (UniProt Q96AQ8),-0.043,-0.048,0.011,0.01,-0.028,-0.026,-0.001,-0.023,-0.036,-0.018,0.018
MEAK7 (UniProt Q6P9B6),-0.011,-0.117,-0.122,-0.025,0.027,0.069,0.053,-0.028,-0.021,0.016,-0.06
LTN1 isoform 3 (UniProt O94822),0.024,-0.079,-0.125,-0.09,0.056,0.148,0.048,0.035,0.037,-0.045,-0.001
LSR (UniProt Q86X29),-0.135,0.066,0.066,0.039,-0.054,-0.027,0.006,-0.036,0.03,-0.012,-0.006
MFSD5 isoform 2 (UniProt Q6N075),-0.037,0.035,-0.137,-0.089,-0.099,-0.093,-0.009,-0.033,-0.193,-0.049,-0.005
KHDC4 (UniProt Q7Z7F0),-0.017,-0.003,-0.078,-0.034,0.009,0.028,0.08,0.01,-0.155,-0.052,-0.051
MAP2K1 (UniProt Q02750),-0.028,-0.062,-0.011,-0.027,-0.004,0.035,0.022,-0.064,-0.061,-0.035,-0.026
MAPK8 isoform 3 (UniProt P45983),-0.05,-0.02,-0.062,-0.05,0.001,-0.027,-0.049,0.008,-0.044,0.362,-0.038
METTL18 (UniProt O95568),-0.028,0.008,-0.034,0.023,-0.02,0.041,-0.046,0.03,0,-0.016,0.072
LSS (UniProt P48449),0.017,0.108,0.142,-0.049,0.003,0.052,-0.01,0.001,-0.001,-0.033,0.004
MAP2K3 isoform 3 (UniProt P46734),-0.04,-0.018,-0.14,-0.025,0.068,0.02,-0.126,-0.024,-0.188,-0.052,0.013
KDM3B (UniProt Q7LBC6),-0.051,-0.033,-0.114,-0.088,0.027,0.069,0.098,0.056,-0.064,-0.023,-0.027
IGF2R (UniProt P11717),-0.032,0.03,-0.546 (active),0.006,-0.008,0,0.07,0.021,-0.063,-0.184,-0.004
LUC7L2 (UniProt Q9Y383),-0.221,-0.025,0.09,-0.133,0.025,0.029,0.074,-0.233,0.002,-0.095,0
MED16 (UniProt Q9Y2X0),0.108,0.021,-0.005,-0.044,-0.047,0.107,-0.094,0.026,0.06,-0.117,0.014

Target,log2 fold change [1],log2 fold change [2],log2 fold change [3],log2 fold change [4],log2 fold change [5],log2 fold change [6],log2 fold change [7],log2 fold change [8],log2 fold change [9],log2 fold change [10],log2 fold change [11]
MCCC2 (UniProt Q9HCC0),0.047,-0.014,0.036,0.06,0.005,-0.043,0.083,0.025,0.006,-0.024,-0.002
MAP4 (UniProt P27816),0.039,0.002,0.04,0.025,-0.015,-0.013,-0.007,-0.018,0.003,-0.014,-0.017
MAST4 (UniProt O15021),-0.217,-0.038,-0.298,-0.115,0.085,0.045,0.135,-0.053,0.051,-0.151,-0.052
LARP1 (UniProt Q6PKG0),-0.064,0.002,0.051,-0.04,0.02,0.043,-0.025,0.028,0.113,-0.133,0.028
MAP2K7 isoform 4 (UniProt O14733),0.008,-0.051,-0.078,-0.015,0.015,0.084,0.041,-0.019,-0.052,-0.044,-0.009
LMBRD1 (UniProt Q9NUN5),0.006,0.046,-0.243,-0.162,0.099,0.048,0.048,-0.028,-0.003,0.049,-0.03
INPP5B (UniProt P32019),0.106,-0.066,-0.003,-0.108,0,0.128,-0.016,0.167,0.118,0.014,0.026
LARP7 isoform 3 (UniProt Q4G0J3),-0.011,-0.116,-0.129,-0.019,-0.007,0.082,0.043,0.03,-0.034,-0.065,0.006
MFN1 (UniProt Q8IWA4),-0.072,-0.171,-0.01,-0.224,0.034,0.021,0.034,0.102,-0.009,0.02,-0.028
IKZF1 (UniProt Q13422),0.164,-0.084,0.21,-0.03,0.064,0.003,0.019,-0.202,0.004,-0.061,0.042
KIF21A isoform 4 (UniProt Q7Z4S6),-0.068,0.055,-0.049,-0.093,0.01,0.012,0.002,0.033,0.213,-0.087,0.018
MAIP1 (UniProt Q8WWC4),-0.061,-0.06,-0.129,-0.009,-0.015,0.017,0.076,-0.012,-0.085,-0.012,-0.003
MAPK14 isoform 2 (UniProt Q16539),-0.052,0.028,-0.192,-0.168,0.016,-0.055,0.085,0.477,-0.004,0.024,-0.032
LIMD1 (UniProt Q9UGP4),0.009,0.005,0.004,-0.029,-0.038,0.025,0.052,0.03,-0.06,0.01,-0.025
IGFBP4 (UniProt P22692),-0.019,0.032,-0.011,-0.02,0.022,-0.017,-0.124,0.119,0.044,0.15,0.147
MIEF1 (UniProt L0R8F8),0.085,0.094,0.047,0.002,0.007,-0.012,0.039,-0.021,-0.063,-0.056,0.023
LDAH isoform 2 (UniProt Q9H6V9),-0.049,0.018,0.979 (active),-0.041,0.014,-0.011,0.061,0.014,-0.16,-0.057,0.016
LIMA1 isoform 4 (UniProt Q9UHB6),0.062,-0.045,0.081,0.006,0.004,0.067,-0.024,-0.006,-0.073,-0.012,-0.119
KPNA6 (UniProt O60684),0.01,-0.007,-0.06,-0.002,0.051,0.061,0.047,0.219,0.067,-0.159,-0.021
MDN1 (UniProt Q9NU22),-0.002,-0.087,-0.138,-0.058,0.112,0.098,0.075,-0.037,-0.032,0.082,-0.123
IMMT isoform 4 (UniProt Q16891),-0.022,-0.083,-0.132,-0.056,0.021,0.008,0.007,-0.038,-0.031,-0.035,-0.011
LIAS (UniProt O43766),-0.079,0.014,-0.035,-0.016,-0.047,-0.17,-0.093,0.026,0.062,-0.022,0.113
MAGEC2 (UniProt Q9UBF1),0.013,-0.037,-0.021,-0.004,-0.009,0.032,0.029,0.057,0.089,-0.09,0.061
KHDRBS1 (UniProt Q07666),-0.013,-0.038,-0.009,-0.034,-0.025,0.037,0.099,0.018,0.039,-0.064,0.189
MAPK9 (UniProt P45984),-0.058,-0.023,-0.053,-0.022,-0.028,-0.058,-0.022,-0.012,-0.102,0.187,-0.069
L2HGDH (UniProt Q9H9P8),-0.035,-0.026,-0.145,0.007,-0.012,-0.014,0.029,0.15,-0.053,0.029,0.039
IRAK4 (UniProt Q9NWZ3),0.349 (active),-0.088,-0.281 (active),-0.008,0.053,0.05,0.002,0.027,-0.024,-0.019,0.096
